The assay relates to RAF1. The settings on record: concentration: 1 μM, replicates: in singlicate; n = 1.
As for `COc1ccc(Nc2nccc(NCCNC(=O)Nc3cc(C)ccc3C)n2)cc1` [GSK1379899], the “%Inh” value is given as 3%.
With `Cn1cnc2c(N)ncnc21` [SKF-97623] the figure was 0%; with `Fc1ccc(-c2nc[nH]c2-c2ccncc2)cc1` [SB-217360], 18%; with `CNc1nc(-c2ccc3c(N)n[nH]c3c2)cc(N2C[C@@H](C(=O)Nc3ccccc3)CC[C@H]2C)n1` [GSK2298859], 4%.
Turning to `Nc1ncnc2occ(-c3ccc4c(c3)CCN4C(=O)Cc3cc(F)ccc3F)c12` [GSK2645446], the “%Inh” value came out at 0%.
Next, `COc1ccc2cc(-c3nc(-c4ccccc4C(C)C)[nH]c3-c3ccncc3)ccc2c1` [SB-660566]: 39%; `COc1cc2ncnc(Nc3cccc(Br)c3)c2cc1OC.Cl` [GI230329]: 0%.
With `CC(=O)c1cccc(NC(=O)NC2CCN(c3ccnc(Nc4ccc(F)cc4)n3)C2)c1` (stereo not shown) [GSK1379710] the figure was 13%; with `Cc1c(Cn2c3ccccc3n3c(=O)cc(N4CCOCC4)nc23)cccc1C(F)(F)F` [GSK2306394], 0%.
With `CCc1ccc(-c2ccc3c(c2)-c2n[nH]cc2S(=O)(=O)N3C)cc1`, the “%Inh” value is on record as 0%.
For `COc1ccc(-c2coc3ccc(-c4nnc(C)o4)cc23)cc1`, the “%Inh” value is on record as 11%.
Regarding `COc1cccc(CNC(=O)NC2CCN(c3ccnc(Nc4ccc(F)cc4)n3)C2)c1` (stereo not shown) [GSK1379723], the “%Inh” value is reported as 12%.
Turning to `COC(=O)C(Cc1ccccc1)NC(=O)NC1CCN(c2ccnc(Nc3ccc(F)cc3)n2)C1` (stereo not shown) [GSK1379714], the “%Inh” value was found to be 13%.
With `COc1ccc(Nc2nccc(N3CCC(NC(=O)C(C)c4ccc(Cl)cc4)C3)n2)cc1` (stereo not shown) [GSK1379735], the “%Inh” value is reported as 34%.
For `Cc1ccccc1Cn1ccn2c(=O)cc(N3CCOCC3)nc12` [GSK2269905], the “%Inh” value is listed as 8%.
For `NS(=O)(=O)c1cccc(N/C=C2\C(=O)Nc3ccc(S(=O)(=O)Cc4c(Cl)cccc4Cl)cc32)c1` [GSK398099], the “%Inh” value worked out at 15%.
Take `O=c1cc(N2CCOCC2)nc2n(Cc3ccccc3F)ccn12` [GSK2297428]: the “%Inh” value was 0%.
Consider `CC[C@@H]1CO[C@H](C(=O)Nc2ccccc2)CN1c1cc(-c2ccc3c(N)n[nH]c3c2)nc(NC)n1` [GSK2376236], for which the “%Inh” value was determined as 4%.
Turning to `CNc1nc(-c2ccc3c(N)n[nH]c3c2)cc(N2C[C@@H](C(=O)NC3CCCCC3)OC[C@H]2C)n1` [GSK2375584], the “%Inh” value amounted to 14%.
For `O=c1cc(N2CCOCC2)nc2n(Cc3cccc(Cl)c3Cl)c3ccccc3n12` [GSK2299009], the “%Inh” value is given as 10%.
With `c1ccc(-c2ccnc3[nH]ccc23)cc1` [SB-693578] the figure was 41%; with `Cn1cncc1C(=O)NC1CCN(c2ccnc(Nc3ccc(F)cc3)n2)C1` (stereo not shown) [GSK1379717], 43%.
With `COc1ccc(Nc2nccc(N3CCC(NC(=O)c4cc5ccccc5s4)C3)n2)cc1` (stereo not shown) [GSK1379738], the “%Inh” value is 11%.
Consider `COc1ccc(CSc2nnc(-c3ccc4ncsc4c3)o2)cc1C(F)(F)F`, for which the “%Inh” value is recorded as 7%.
In the case of `COC(=O)C(NC(=O)NC1CCN(c2ccnc(Nc3ccc(F)cc3)n2)C1)c1ccccc1` (stereo not shown) [GSK1379712], the “%Inh” value is 0%.
On to `CS(=O)(=O)Cc1ccc(Nc2nccc(-c3c(-c4cccc(NC(=O)C5CCCCC5)c4)nn4ncccc34)n2)cc1` [GSK350559], for which the “%Inh” value is 0%.
Consider `Cc1ccc(-c2nc(Nc3ccncc3)c3ccccc3n2)s1` [GSK189015], for which the “%Inh” value was determined as 12%.
As for `Cc1ccc(NC(=O)Nc2ccc(Cl)c(C(F)(F)F)c2)cc1-c1ccc(C(=O)Nc2ccncc2)cc1` [GSK1398470], the “%Inh” value stood at 90%.
Next, `CC(C)c1cc(-c2ccc3c(N)n[nH]c3c2)nc(N)n1` [GSK2250882]: 0%.
Turning to `Cc1nccc(-c2c(-c3ccc(F)cc3)ncn2CCCN2CCOCC2)n1.Cl` [SB-282975], the “%Inh” value is recorded as 0%.
Consider `FC(F)(F)c1ccccc1-c1cc(-c2c[nH]nc2-c2ccccn2)ccn1` [GW679396], for which the “%Inh” value was determined as 0%.
`Cc1ccc(NC(=O)Nc2ccccc2)cc1-c1ccc(C(=O)Nc2ccncc2)cc1` [GSK1398471]: the “%Inh” value is 73%.
In the case of `Cn1cncc1-c1cc2c(Nc3ccc(OCc4ccccc4)cc3)ncnc2cn1` [GW281179], the “%Inh” value amounted to 34%.
For `Nc1nccc(-c2c(-c3ccc(F)cc3)ncn2C2CCN(Cc3ccccc3)CC2)n1` [SB-219980], the “%Inh” value is listed as 0%.
On to `Cc1c(Cn2c(C)c(C)n3c(=O)cc(N4CCOCC4)nc23)cccc1C(F)(F)F` [GSK2328680], for which the “%Inh” value was determined as 13%.
With `COc1ccc(Nc2nccc(-c3ccc(NC(=O)c4cc5cc(F)ccc5[nH]4)cc3)n2)cc1` [GSK1229496], the “%Inh” value is 17%.
Turning to `Fc1ccc(-c2nc3n(c2-c2ccncc2)CCS3)cc1` [GI98581], the “%Inh” value is reported as 20%.
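Further: KINOMEscan kinase panel screen.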
